# Compounds with a hit are over-represented: about 17% of the library has one in this group of screens.
# ATXN2 expr inh: reduces ATXN2 reporter expression in HEK-293 cells | 0.72% of 360,000 active | HEK-293 ATXN2-luciferase reporter, luminescence, 24 h | Potency, µM (series often up to 57 µM), for the others: at the highest dose activity change, negative = inhibition, hits mostly inhibitors; also: % is scaled to controls: 0 for no effect and ±100 for the full control effect; nearly all actives have a fitted effect of over 55% in size
#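 qHTS (up to 57 uM final) was run with 24 h compound exposure of reporter cells at 37 °C. Each well was multiplexed: SteadyGlo luminescence measured ATXN2-luciferase expression after a fluorogenic Gly-Phe-AFC viability readout (25 uM final).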
# S2 tox: viability counter-screen for ATXN expression inhibitors; Potency, µM (doses to about 56.7 µM), most hits filed as cytotoxic; AID 651635; 0.49% of 400,000 active; S2 cells (HEK-293 line with an ATXN2-luciferase reporter) viability, CellTiter-Fluor protease fluorescence, 24 h; also: nearly all actives have a fitted effect of over 40% in size
# TGFb SMAD3 inh: TGF-b pathway inhibition; HepG2 CAGA-GFP TGF-b/SMAD3 reporter, GFP fluorescence, 18 h; TGF-beta stimulated, 500 pg/mL final; Potency, µM (doses to about 46.1 µM), inactives show at the top dose activity, negative = inhibition, most hits filed as inhibitors; 1.2% of 410,000 active; also: % is scaled to controls: 0 for no effect and ±100 for the full control effect; nearly all actives have a fitted effect of over 65% in size
#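 Per well, imaged GFP fluorescence of HEPG2 CAGA-GFP cells gives the signal; cells get compound, then TGF-beta (500 pg/mL final), 18 h at 37 degrees C; %Activity versus -TGF-beta and +DMSO controls.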
# DT40 TDP1 CPT: growth inhibition of DT40 Tdp1-/-;hTDP1 cells with camptothecin (screen for TDP1 inhibitors); 12% of 420,000 active; AID 686979; Potency, µM (top dose mostly 46.2 µM), for the others: at the top dose activity change, negative = growth inhibition, most hits filed as inhibitors; chicken DT40 Tdp1-/-;hTDP1 cells + 20 nM CPT, ATP luminescence, 48 h; also: % is scaled to controls: 0 for no effect and ±100 for the full control effect; nearly all actives have a fitted effect of over 55% in size
#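 Cell growth measured by CellTiter-Glo luminescence after a minimum 48 h, 37 C compound exposure with 20 nM CPT in Tdp1-knockout DT40 cells stably expressing hTDP1, seeded 400/well; qHTS titration format.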
# TDP1 cell noCPT: qHTS for Inhibitors of human tyrosyl-DNA phosphodiesterase 1 (TDP1): qHTS in cells in absence of CPT; DT40 Tdp1-/- hTDP1 cells, no CPT, ATP luminescence, 48 h; Potency, µM (series often up to 46.2 µM), for the others: at the highest dose activity change, negative = growth inhibition, hits mostly inhibitors; 15% of 420,000 active; AID 686978, 2013; also: % is scaled to controls: 0 for no effect and ±100 for the full control effect; nearly all actives have a fitted effect of over 55% in size
#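 No-CPT arm: Tdp1-/-;hTDP1 DT40 cells (400/well) plus compounds, incubated ≥48 hr at 37 °C. Readout CellTiter-Glo luminescence.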
# HepG2 tox: kills HepG2 cells in TGF-b inhibitor counter-screen; HepG2 CAGA-GFP viability, ATP luminescence, 18 h; Potency, µM (highest dose often 46.1 µM), without a hit: at the highest dose activity change, negative = cytotoxicity, actives largely listed as cytotoxic; 0.76% of 410,000 active
#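 HepG2 CAGA-GFP cells (1000/well, DMEM with 1% FBS) received compound, then TGF-beta at 500 pg/mL final, and were incubated 18 hours at 37 degrees C. Viability was read by CellTiter-Glo luminescence. Media-only wells were set as complete cell-killing and DMSO as no toxicity.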
# * = called active by the depositor; i = inactive; ? = inconclusive; / = not tested or not shown. Calls follow the shape of the dose curve; as a rule, active = well fitted curve in the direction sought with a large enough effect; inconclusive = small, poorly fitted or top-dose-only effect, or another doubt; inactive = no such curve, though single readings can be large; an effect the other way counts as inactive or inconclusive. Potency is read from the fitted curve at half-maximal effect.
SMILES,ATXN2 expr inh,S2 tox,TGFb SMAD3 inh,DT40 TDP1 CPT,TDP1 cell noCPT,HepG2 tox
CCCCC(=O)Nc1ccc2nc(SCC(=O)N3CCOCC3)sc2c1,/,/,?,?,?,-23%
Cc1ccc2oc3c(c(=O)c2c1)C(c1cccc(Br)c1)N(Cc1ccco1)C3=O (centres undefined),-8%,i,-1%,?,21µM*,11%
O=C(COC(=O)c1cc([N+](=O)[O-])ccc1N1CCOCC1)Nc1cccc(F)c1,-21%,i,-8%,-29%,10%,-8%
O=C(C[n+]1cccc2cc(Cl)ccc21)c1ccc(Br)cc1,/,/,?,?,?,-53%
CC(Oc1cccc(Cl)c1)C(=O)Nc1ccccc1N1CCCCC1 (centres undefined),7%,i,?,3%,-9%,1%
CCOC(=O)c1ccc(NC(=O)CC2Sc3ncnn3C2=O)cc1 (centres undefined),-3%,i,-3%,5.8µM*,6.5µM*,3%
C[C@@H]1C=CC(=O)O[C@@H]1c1ccc(Cl)cc1,?,?,?,7.3µM*,7.3µM*,-49%
CC(C)Cc1ccc(C(C)C(=O)OCc2ccccn2)cc1 (centres undefined),2%,i,/,/,/,/
COc1cccc(C2C(C(=O)c3cccs3)=C(O)C(=O)N2c2cc(C)on2)c1 (centres undefined),11%,i,-12%,-21%,-9%,-4%
Cc1ccc(N2CC(NC(=O)c3ccc(S(=O)(=O)N4CCCC4)cc3)CC2=O)cc1C (centres undefined),/,/,-3%,?,18µM*,3%
CCOC(=O)C1=C(NC(=S)NC(=O)c2ccccc2)c2ccccc2CC1C(C)C (centres undefined),-24%,i,-3%,?,23µM*,-19%
c1cc2c(c(NCc3ccncc3)c1)CCCC2,/,i,-19%,12µM*,12µM*,-11%
O=C(NC1CC1)c1sc2cc(Cl)ccc2c1Cl,24%,i,-2%,?,12µM*,-23%
CC1CCc2nc3ncn(Cc4ccc(Cl)cc4)c(=O)c3cc2C1 (centres undefined),41%,?,0%,18µM*,23µM*,-2%
Cc1ccc2nc(/C(C#N)=C/c3cccc(Br)c3)[nH]c2c1,-28%,i,?,15µM*,16µM*,-46%
CCN(CC)c1ccc(NC(=O)c2cccc(C)c2OC)c(C)c1,74%,i,20%,13µM*,11µM*,-11%
Cc1nc(-c2cccc(S(=O)(=O)N3CCC(C(=O)NCc4ccccc4)CC3)c2)no1,-5%,i,-12%,?,?,-22%
COc1ccc(OC)c(N(CC(=O)Nc2cccnc2)S(=O)(=O)c2ccc(OC)c(OC)c2)c1,4%,i,4%,?,?,4%
COC(=O)c1ccccc1NC(=O)Cn1nnc2sc(-c3ccccc3)cc2c1=O,17%,i,0%,-3%,2%,-2%
COc1ccc(C2=Nc3ccccc3N(C(=O)c3ccncc3)C2C(=O)NC(C)C)cc1 (centres undefined),/,/,/,?,-28%,/
Cc1cc(C)c2c(CN3CCCCC3)cc(=O)oc2c1,23%,?,7%,4%,-19%,-12%
CCOC(=O)c1cnc2ccc(OC)cc2c1Nc1ccc2c(c1)OCCO2,?,i,4%,?,18µM*,-22%
O=C(N/N=C/c1cccnc1)c1cc(-c2ccccc2)nc2ccccc12,12%,i,0%,?,?,-52%
O=C(COC(=O)CCc1ccc(S(=O)(=O)N2CCOCC2)cc1)NC1CCCC1,-2%,i,-9%,-3%,-10%,-15%
COc1ccc(NC(=O)c2sc3nc(-c4ccc(OC)cc4)cc(C(F)(F)F)c3c2N)cc1,/,/,11%,2.9µM*,1.8µM*,-38%
SMILES,ATXN2 expr inh,S2 tox,TGFb SMAD3 inh,DT40 TDP1 CPT,TDP1 cell noCPT,HepG2 tox
CC(C)CC1Nc2ncnc(N3CCN(c4ccccc4)CC3)c2N(Cc2ccc(Br)cc2)C1=O (centres undefined),-3%,i,-3%,16µM*,18µM*,-16%
COc1ccc(/C(C)=N/NC(=O)c2cccc(S(=O)(=O)N3CCCC3)c2)c(O)c1,?,i,-23%,5.2µM*,2.9µM*,-3%
CSc1ccc(CNC(=O)c2ccccc2NC(=O)c2nsc3ccccc23)cc1,7%,i,6%,?,?,-11%
Cc1ccc(C)c(NC(=O)Cn2nc(C)c3ccccc3c2=O)c1,1%,i,-4%,-17%,3%,13%
COc1ccccc1C(CC(=O)c1ccccc1)CC(=O)c1ccccc1,0%,i,-9%,-79%,?,-19%
COc1cccc(CNC(=O)Cn2c(=O)oc3cc(S(=O)(=O)N4CCCC4)ccc32)c1,-3%,i,14%,?,23µM*,-67%
CCCCCOc1ccc(/C(C)=N/NC2=NCCN2)cc1,?,i,?,?,?,-104%
COc1ccc(N/N=C(C)/C(=N/O)C(=O)Nc2ccccc2)cc1,-3%,i,2%,?,15µM*,13%
NC(=O)c1nsc(C(=O)N(c2ccccc2)C(C(=O)NCC2CCCO2)c2cccs2)c1N (centres undefined),/,?,9%,23µM*,15µM*,4%
CCC(=O)N(c1nnc(SCC(=O)NN2C(=O)NC3(CCCCC3)C2=O)s1)C1CC1,/,?,-17%,9%,9%,-3%
COc1ccc(NC(=O)CN(C)CC(=O)Nc2ccc(C)c(S(=O)(=O)N3CCCCC3)c2)cc1,-26%,i,?,?,?,-26%
O=C(OCC(O)C(O)C(O)C(SCc1ccccc1)SCc1ccccc1)c1ccccc1 (centres undefined),-18%,i,?,29µM*,?,-46%
CC(C)(C)NC(=O)COC(=O)c1ccccc1Nc1ccc(SC(F)F)cc1,5%,i,?,?,16µM*,-10%
CCO[C@@H]1O[C@H](C(COCc2ccccc2)OCc2ccccc2)[C@H](OCc2ccccc2)[C@H]1O (some centres undefined),-18%,i,/,11µM*,?,/
CCC(=O)Nc1cccc(-c2nnc(-c3ccccc3)o2)c1,59%,i,11%,21µM*,21µM*,27%

# Bioassay records from PubChem BioAssay.
